Bioassay records deposited in PubChem BioAssay by National Center for Advancing Translational Sciences (NCATS).
Hits are enriched below; roughly 18% of the tested compounds scored in any of these assays.
VDR inh – Inhibitors of the vitamin D receptor (VDR): qHTS; AID 504847, 2011; VDR-SRC2-3 peptide fluorescence polarization, 2 h; Vitamin D3 receptor (Homo sapiens), P11473; actives 0.93% (n = 400,000); Potency, µM, for inactives: max response, negative = inhibition, most hits filed as inhibitors
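Fluorescence polarization assay measuring small-molecule disruption of VDR binding to the coregulator peptide SRC2-3. Compounds were pin-transferred (23 nl) into the reagent mix and incubated 2 h at room temperature before reading.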
TDP1 block – qHTS Assay for Inhibitors of Tyrosyl-DNA Phosphodiesterase (TDP1). recombinant TDP1, AlphaScreen DNA substrate cleavage. actives 0.28% (n = 350,000). Potency, µM (series often up to 130 µM), for inactives: top-dose activity change, negative = inhibition, hits mostly inhibitors; also: nearly all actives have a fitted effect of over 40% in size
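Recombinant human Tdp1 (E. coli-expressed, 1 nM final) preincubated with compounds 15 min at room temperature, then 5'-biotin/3'-phosphotyrosine-FITC DNA substrate (15 nM final) added for 5 min. AlphaScreen beads (10 ug/ml final) added 10 min; cleavage lowers signal.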
DT40 TDP1 CPT – qHTS for Inhibitors of human tyrosyl-DNA phosphodiesterase 1 (TDP1): qHTS in cells in presence of CPT; chicken DT40 Tdp1-/-;hTDP1 cells + 20 nM CPT, ATP luminescence, 48 h; Potency, µM (series often up to 46.2 µM), for inactives: at the top dose activity change, negative = growth inhibition, usual class: inhibitors; actives 12% (n = 420,000); AID 686979, 2013; also: nearly all actives have a fitted effect of over 55% in size
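Chicken DT40 Tdp1-/- cells complemented with human TDP1, 400 cells/well, exposed to compounds plus 20 nM camptothecin for at least 48 h at 37 C; viability read as ATP content by CellTiter-Glo luminescence.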
PLK1 PBD inh – qHTS for Inhibitors of PLK1-PDB (polo-like kinase 1 - polo-box domain): Primary Screen; AID 720504, 2013; actives 2.8% (n = 360,000); Plk1 PBD binding of FITC phosphopeptide, fluorescence polarization; Potency, µM, for inactives: max response, negative = inhibition, most hits filed as inhibitors; also: series mostly up to about 57 µM; nearly all actives have a fitted effect of over 65% in size
DT40 TDP1 no CPT – qHTS for Inhibitors of human tyrosyl-DNA phosphodiesterase 1 (TDP1): qHTS in cells in absence of CPT. actives 15% (n = 420,000). DT40 Tdp1-/- hTDP1 cells, no CPT, ATP luminescence, 48 h. Potency, µM (series often up to 46.2 µM), without a hit: top-dose activity change, negative = growth inhibition, hits mostly inhibitors; also: nearly all actives have a fitted effect of over 55% in size
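Camptothecin absent (DMSO only). Human TDP1-complemented DT40 knockout cells, 400 cells/well, 37 °C for minimum 48 hr; ATP measured via CellTiter-Glo, 30 min dark incubation, luminescence.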
KAT2A inh – qHTS Assay for Inhibitors of GCN5L2 | GCN5L2 HAT assay, ThioGlo1 CoA-SH fluorescence | Potency, µM (titrated, usually from 58.9 µM), without a hit: at the highest dose activity change, negative = inhibition, actives largely listed as inhibitors | Histone acetyltransferase KAT2A (Homo sapiens), Q92830 | actives 0.21% (n = 390,000)
Target sequence (Q92830 whole entry, looked up): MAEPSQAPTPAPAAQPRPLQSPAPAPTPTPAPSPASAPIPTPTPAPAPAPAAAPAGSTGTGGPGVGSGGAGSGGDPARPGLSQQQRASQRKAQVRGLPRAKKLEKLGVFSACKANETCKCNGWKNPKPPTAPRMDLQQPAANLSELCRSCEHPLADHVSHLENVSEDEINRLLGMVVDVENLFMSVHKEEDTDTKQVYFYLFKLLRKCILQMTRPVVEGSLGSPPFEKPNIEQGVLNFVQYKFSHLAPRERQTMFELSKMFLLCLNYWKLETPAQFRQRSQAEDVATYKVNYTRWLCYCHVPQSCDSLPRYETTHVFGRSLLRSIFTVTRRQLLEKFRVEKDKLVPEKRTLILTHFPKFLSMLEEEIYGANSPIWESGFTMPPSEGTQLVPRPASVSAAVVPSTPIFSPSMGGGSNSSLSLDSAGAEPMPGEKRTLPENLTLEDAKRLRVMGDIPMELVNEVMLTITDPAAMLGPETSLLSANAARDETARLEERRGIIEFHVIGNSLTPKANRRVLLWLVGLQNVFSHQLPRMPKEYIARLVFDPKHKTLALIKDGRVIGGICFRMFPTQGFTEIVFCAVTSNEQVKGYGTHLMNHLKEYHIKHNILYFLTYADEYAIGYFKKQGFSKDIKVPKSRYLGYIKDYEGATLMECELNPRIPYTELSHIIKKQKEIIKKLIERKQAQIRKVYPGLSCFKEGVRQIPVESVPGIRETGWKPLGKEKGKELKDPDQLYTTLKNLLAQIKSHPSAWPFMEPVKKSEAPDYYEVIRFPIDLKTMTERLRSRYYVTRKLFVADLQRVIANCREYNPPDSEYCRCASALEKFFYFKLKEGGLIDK
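ThioGlo1-coupled HAT assay: 20nM GCN5L2, 70uM acetyl-CoA, 75uM H3(1-25) peptide, pH 7.5. Fluorescence read at 340/540nm at start and after 20 min at room temperature.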
* marks the source's active call; other numbers are inactive results; ? = inconclusive; . = not tested or not shown; [ ] = another dose, or the depositor's remark. Calls follow the shape of the dose curve; as a rule, active = well fitted curve in the direction sought with a large enough effect; inconclusive = small, poorly fitted or top-dose-only effect, or another doubt; inactive = no such curve, though single readings can be large; an effect the other way counts as inactive or inconclusive. % is scaled to controls: 0 for no effect and ±100 for the full control effect; potency is read from the fitted curve at half-maximal effect.

SMILES	VDR inh	TDP1 block	DT40 TDP1 CPT	PLK1 PBD inh	DT40 TDP1 no CPT	KAT2A inh
CCOC(=O)CC1C(=O)NCCN1S(=O)(=O)c1ccc(NC(C)=O)cc1 (stereo not given)	-4%	1%	-16%	-9%	5%	-1%
Cc1ccc(C2=CN(Cc3ccccc3)CCC2=O)cc1	7%	2%	21µM*	5%	?	-2%
CCOCN(C(=O)Cn1cnc2cc(C)c(C)cc21)c1c(C)cccc1CC	5%	8%	21µM*	.	16µM*	-9%
CCOC(=O)CSc1nc2sc3c(c2c(=O)n1C1CCCCC1)CCN(C)C3	-3%	-1%	?	-18%	29µM*	-6%
Cc1ccc(-c2cc3c(n2-c2ccccc2F)CC(C)(C)CC3=O)cc1	-2%	9%	18µM*	.	13µM*	-5%
COc1ccccc1OCC(=O)NNc1c2ccccc2nc2ccccc12	-10%	.	?	1%	18µM*	-6%
CCOc1cc(/C=C2/SC(=S)N(CC(=O)O)C2=O)ccc1OC(=O)c1cccs1	?	.	-6%	?	-2%	-22%
COc1cccc(CN2CCCC(C(=O)c3ccc4c(c3)OCO4)C2)c1OC (stereo not given)	-5%	3%	?	-8%	?	?
CCC(=O)NC(=S)Nc1cccc(NC(=O)c2ccccc2)c1	-18%	-6%	6%	-6%	2%	-3%
O=C(O)CC1c2ccccc2CCN1S(=O)(=O)c1ccc(F)cc1 (stereo not given)	-13%	.	6%	-4%	-19%	-2%
COc1ccc(Br)cc1CNC(=O)CCc1nc(-c2ccc(C)cc2)no1	-4%	5%	-22%	-8%	?	-15%
O=C(Nc1ccc(Cl)cc1)NC1CCCC1Cc1ccco1 (stereo not given)	1%	1%	-20%	-8%	?	-19%
CCOc1ccc(N2C(=O)CC(Sc3nc(C)cc(C)c3C#N)C2=O)cc1 (stereo not given)	-4%	-5%	?	-8%	?	3%
COc1ccc(CCn2c(C)nc3ccccc3c2=O)cc1OC	1%	-2%	?	-2%	21µM*	-8%
C=CCn1c(SCC(N)=O)nnc1-c1cnccn1	12%	1%	-10%	-3%	-21%	1%
O=C(Nc1ccccc1)/C(=C\c1ccc2c(c1)OCO2)NC(=O)c1ccco1	-29%	-2%	-26%	24µM*	-4%	-9%
Cc1nc(-c2ccccc2)c(-c2ccncc2)o1	1%	10%	.	.	.	-5%
Cc1cc(=O)oc2cc(OCC(=O)NC3CCCCC3)ccc12	-8%	.	13%	-27%	-19%	-4%
COc1ccc(N(CC(=O)N2CCc3ccccc32)S(=O)(=O)c2c(C)n[nH]c2C)cc1	5%	6%	-29%	2%	?	-3%
O=C(CCCN1C(=O)c2cccc3cccc(c23)C1=O)NCc1cccnc1	-10%	3%	-3%	-16%	4%	-3%
